Consider seven compounds from PubChem BioAssay.

Several values for one entry are separate records, joined by “and”; a condition that tells them apart may be missing. Equal entries are not always repeated. Activity calls are given as the source filed them.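 The calls were made as follows, unless noted: active = compounds whose cell count with miR-34 switched on is under 0.7 times the count with it off; inactive = the rest.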

The nature of experiment [1]: sensitizers of A549 cells to miR-34 induction, primary screen, imaging, A549 dox-inducible miR-34, nuclei and caspase counts (AID 1347080). The conditions noted are these: A549 miR-34 inducible, Hoechst nuclei count, 48 h.
Experiment [2] is described as follows: circadian clock period modulators, cell-based, LOPAC library, luminescence reporter (AID 2774; call rule not given here;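 also: values are relative to mean of DMSO wells on each plate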). The conditions noted are these: circadian reporter cells, at 7 µM, actives lie on both sides.
Experiment [3] deals with Hepatitis C virus NS3 helicase. The experiment is described as follows: HCV NS3 helicase inhibitors, primary screen, biochemical, fluorescence polarization, LOPAC1280 library (AID 687035; in the data active = inhibition above about 37%). The following applies: Purified HCV NS3 helicase, Cy5-dT15 ssDNA binding fluorescence polarization; stronger effect = higher value; concentration not given here.
A short description of experiment [4]: Cy5 fluorescence quenching or enhancement artefacts, artefact control for HCV NS3 helicase inhibitor project, biochemical, LOPAC1280 (AID 687037; call rule not given here). The conditions noted are these: Cy5-DNA-NS3h complex fluorescence interference counterscreen.
Experiment [5] can be described thus: inhibitors of Cryptococcus chitosan production, flow cytometry, Cibacron Brilliant Red staining (AID 1347148; call rule not given here;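 also: compound exposure lasted three days at 37 degrees C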). The conditions noted are these: Cryptococcus neoformans chitosan, stronger effect = lower value; at 10 µM unless noted. In general terms: In flow cytometry, cells or beads pass a laser one at a time.
Experiment [6] is described as follows: phospholipid biosynthesis inhibitors in animal cells, primary screen, cell-based, LOPAC library, screen 4 (AID 1347384; call rule not given here). The conditions noted are these: phospholipid biosynthesis inhibition screen, at 10 µM.
Experiment [7] can be described thus: viability rescue of complex I mutant cybrids, primary screen, cell-based, galactose medium, ATP luminescence (AID 1645843;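 active = z-score of at least 1.8 in each of two replicates, scored against plate mean and spread of sample wells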;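 also: positive z means more ATP and so rescue of galactose-driven cybrid death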). The conditions noted are these: complex I mutant cybrid cells, 72 h, stronger effect = higher value.
Setting [8] is: stronger effect = lower value, cell number ratio, induced over uninduced.
[9] abbreviates: measured here: relative caspase fold change +Dox/-Dox.
Where [10] appears, read: measured here: total cells with miR-34 induction, stronger effect = lower value.
Where [11] appears, read: measured here: total cells without miR-34 induction.

On to `C[C@@H]1C[C@H]2O[C@@H]2/C=C\C=C\C(=O)Cc2c(Cl)c(O)cc(O)c2C(=O)O1`, for which the fold change in experiment [1] (setting [8]) is 1.01 (inactive); in experiment [1] (setting [9]), 1.3. For the same compound, the cell count was found to be 2240 in experiment [1] (setting [10]) and 2220 in experiment [1] (setting [11]).
In the case of `C=C1C(=O)O[C@H](CCCCCCCC)[C@H]1C(=O)O`, the fold change in experiment [1] (setting [8]) was 1.04 (inactive); in experiment [1] (setting [9]) it was 0.706. For the same compound, the cell count stood at 6150 in experiment [1] (setting [10]) and 5890 in experiment [1] (setting [11]).
On to `CN(C)CCCCCCOc1ccc(-n2ccnc2)cc1`, for which the fold change in experiment [1] (setting [8]) was 1.01 (inactive); in experiment [1] (setting [9]), 0.915 and 0.806. Also, the cell count in experiment [1] (setting [10]) was 5270 and 6380; in experiment [1] (setting [11]), 5240 and 6330.
In the case of `CC(C)=CCC/C(C)=C/CC/C(C)=C/C(O)P(=O)(O)O` (centres undefined), the fold change is 0.968 (inactive) in experiment [1] (setting [8]) and 0.767 in experiment [1] (setting [9]). The cell count in experiment [1] (setting [10]) came out at 5800; in experiment [1] (setting [11]), 5990.
As to `CCCCCCCCCCCCCCCCC/C=C/C(=O)O`, the fold change in experiment [1] (setting [8]) was 0.976 (inactive); in experiment [1] (setting [9]), 0.547. Also, the figures for the cell count in experiment [1] (setting [10]) and in experiment [1] (setting [11]) were 5370 and 5500, respectively.
For `CCCCC/C=C\CCCC/C=C\C/C=C\CCCC(=O)O`, in that order: 0.917 (inactive), 0.462, 5360 and 5850.
As a reminder, the inhibition is the drop in the measured response relative to a control, in per cent. For `CCN(CC)CCCCCCCCOC(=O)c1cc(OC)c(OC)c(OC)c1`, the period change in experiment [2] is -0.085 h (inactive). Also, the inhibition in experiment [3] is -4% (inactive). Also, the fluorescence ratio (interference) in experiment [4] was 0.9 (inactive). Moreover, the fold change was 1.02 (inactive) and 0.949 (inactive) in experiment [1] (setting [8]); 0.695 and 1.09 in experiment [1] (setting [9]). Also, the cell count in experiment [1] (setting [10]) is 8240 and 4880; in experiment [1] (setting [11]) it was 8090 and 5140. In experiment [5], the fold fluorescence was 8.07 [at 126.4 µM] (inactive). The compound was called inactive in experiment [6]. The z-score in experiment [7] is -0.285 (inactive).
